7 compounds from PubChem BioAssay (NCATS) can be followed below.

Where “and” joins values, the source holds several entries; their conditions need not be identical. Identical values can stand only once. Records with an inconclusive call do not appear. Calls of active or inactive are those of the source. Unless noted, calls follow the shape of the full dose curve.

Experiment [1] has as its target Glucocorticoid receptor (Homo sapiens) (UniProt P04150). The experiment is described as follows: qHTS assay for small molecule agonists of glucocorticoid receptor signaling (AID 588532; active = well fitted curve in the direction sought with a large enough effect in the signal ratio, with a control signal flat; the % refers to the signal ratio;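 also: 100% = dexamethasone at 0.1 µM and 0% = DMSO only wells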). The conditions noted are these: HeLa MMTV-bla, beta-lactamase ratio, agonist, 18 h; stronger effect = higher value; percent of dexamethasone control, DMSO zero. A digest of the protocol:
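Cells were plated and rested 3-5 h at 37 C, compounds were added in titration and incubated 18 h, then CCF4 substrate was loaded for 2 h at RT before reading blue/green fluorescence. EC50 came from Hill-equation fitting.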
(In general: In qHTS, concentration-response curves come from the screen itself.)

The target is the same in experiment [2]. The experiment is described as follows: qHTS assay for small molecule antagonists of glucocorticoid receptor signaling (AID 588533; active = well fitted inhibition curve with a large enough effect in the signal ratio, with a control signal flat, not every such curve was filed as active; the % refers to the signal ratio; also: % is scaled to controls: 0 for no effect and ±100 for the full control effect). The note with it: HeLa MMTV-bla, GRE beta-lactamase ratio, antagonist mode, 18 h; series mostly up to 76.8 µM. The method in brief:
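Antagonist-mode qHTS: compound titrations added to GRE-bla HeLa cells, then dexamethasone 2 nM final; 18 h, 37 C. CCF4 FRET fluorescence normalized to dexamethasone and DMSO; IC50 from Hill fit.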

Experiment [3] can be described thus: qHTS assay for small molecule antagonists of peroxisome proliferator-activated receptor delta signaling (AID 588535; active = well fitted inhibition curve with a large enough effect in the signal ratio, with a control signal flat, not every such curve was filed as active; the % refers to the signal ratio;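 as to max response: cells co-treated with a PPAR-delta agonist as stimulator during compound exposure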). The note with it: HEK293T PPARd-UAS-bla, beta-lactamase FRET ratio, 18 h; 460 nm channel. A digest of the protocol: (§1)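 Beta-lactamase reporter read-out (405 nm excitation, 460/530 nm emission) after CCF4 loading for 2 hrs at RT. HEK293T PPAR-delta-UAS-bla cells, 2% charcoal/dextran FBS, compounds for 18 hrs at 37 C. Hill fit gave IC50 and efficacy.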

Experiment [4] concerns the target Peroxisome proliferator-activated receptor delta (Homo sapiens) (UniProt Q03181). Described as above. The note with it: HEK293T PPARd-UAS-bla, beta-lactamase FRET ratio, 18 h; series mostly up to 76.7 µM. The method in brief: as §1
Experiment [5] has as its target Peroxisome proliferator-activated receptor gamma (Homo sapiens) (UniProt P37231). In words: qHTS assay for small molecule agonists of peroxisome proliferator-activated receptor gamma signaling (AID 588536; active = well fitted curve in the direction sought with a large enough effect in the signal ratio, with a control signal flat, not every such curve was filed as active; the % refers to the signal ratio;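 also: 0% = DMSO basal wells and 100% = rosiglitazone at 2 µM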). The note with it: HEK293 PPARg-UAS-bla, beta-lactamase ratio, 16 h, percent of rosiglitazone response, DMSO as zero; series mostly up to 76.7 µM. A digest of the protocol:
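Cells were plated and held 6–6.5 h at 37 C, then compounds were added as a titration series. After a further 16 h, CCF4 dye was loaded for 2 h at room temperature and emission at 460/530 nm recorded.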

The target is the same in experiment [6]. In words: qHTS assay for small molecule antagonists of peroxisome proliferator-activated receptor gamma signaling (AID 588537; active = well fitted inhibition curve with a large enough effect in the signal ratio, with a control signal flat, not every such curve was filed as active; the % refers to the signal ratio;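 also: reporter cells co-stimulated with 50 nM rosiglitazone agonist during compound treatment; % of control where 0% means no effect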). The conditions noted are these: HEK293 PPARg-UAS-bla, beta-lactamase ratio, antagonist mode; series mostly up to 76.8 µM. The method in brief:
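Read-out: CCF4 fluorescence (ex 405, em 460/530 nm) after 2 h at RT. Cells were HEK293 carrying a UAS-bla reporter and treated 16 h at 37 C with compound plus rosiglitazone (50 nM final). Normalized to rosiglitazone and DMSO.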

Experiment [7] is described as follows: qHTS assay for small molecule agonists of retinoid X receptor alpha signaling (AID 588544).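 As to activation: 0% = DMSO basal wells and 100% = reference agonist.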 The conditions noted are these: HEK293T RXRa-UAS-bla, beta-lactamase reporter, 18 h; 530 nm emission.
In experiment [8] the target is Retinoic acid receptor RXR-alpha (Homo sapiens) (UniProt P19793). Described as above. The note with it: HEK293T RXRa-UAS-bla, beta-lactamase reporter, 18 h; series mostly up to 76.7 µM.
Experiment [9] deals with Thyroid hormone receptor beta (Homo sapiens) (UniProt P10828). The experiment is described as follows: qHTS assay for small molecule agonists of thyroid hormone receptor beta signaling (AID 588545). The note with it: TR-UAS-bla GripTite HEK 293, beta-lactamase ratio, agonist mode, 18 h, percent of T3 response, DMSO as zero; series mostly up to 76.7 µM. The method in brief: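 Agonist activity was read as beta-lactamase CCF4 fluorescence (405 ex, 460/530 em), scaled between DMSO (0%) and 10 nM T3 (100%), then Hill-fitted for EC50 and efficacy. HEK 293 TR-UAS-bla cells in 2% charcoal/dextran FBS medium were exposed 18 h at 37 C.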

A short description of experiment [10]: qHTS assay for small molecule antagonists of retinoid X receptor alpha signaling (AID 588546; active = well fitted inhibition curve with a large enough effect in the signal ratio, with a control signal flat, not every such curve was filed as active; the % refers to the signal ratio;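 also: cells stimulated with 9-cis-retinoic acid as agonist; % is scaled to controls: 0 for no effect and ±100 for the full control effect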). The note with it: HEK293T RXRa-UAS-bla, beta-lactamase ratio, antagonist mode; measured here: W530 green channel, cytotoxicity proxy. A digest of the protocol:
(§2)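 Beta-lactamase reporter inhibition, read as CCF4 fluorescence ratio (ex 405, em 460/530 nm) after 2 h at RT. HEK293T UAS-bla cells, 2500/well, were stimulated with 9-cis-RA at 500 or 100 nM final alongside test compound for 18 h at 37 C.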

The target in experiment [11] is Retinoic acid receptor RXR-alpha (Homo sapiens) (UniProt P19793). Described as above. The conditions noted are these: HEK293T RXRa-UAS-bla, beta-lactamase ratio, antagonist mode. A digest of the protocol:
as §2

The target in experiment [12] is Thyroid hormone receptor beta (Homo sapiens) (UniProt P10828). The experiment is described as follows: qHTS assay for small molecule antagonists of thyroid hormone receptor beta signaling (AID 588547; active = well fitted inhibition curve with a large enough effect in the signal ratio, with a control signal flat, not every such curve was filed as active; the % refers to the signal ratio;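 also: cells stimulated with 0.4 nM T3 agonist during compound exposure; % is scaled to controls: 0 for no effect and ±100 for the full control effect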). The note with it: TR-UAS-bla HEK293, beta-lactamase ratio, antagonist mode, 18 h. A digest of the protocol: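 TR-UAS-bla GripTite HEK293 cells in 2% charcoal/dextran FBS medium; compounds 0.59 nM to 92 uM with T3 at 0.4nM final, 18 h at 37 C. Beta-lactamase read by CCF4 fluorescence (460/530 nm); Hill fits gave IC50 and efficacy.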

A short description of experiment [13]: qHTS assay for small molecule agonists of the antioxidant response element (ARE) signaling pathway (AID 651741; active = well fitted activation curve with a large enough effect in the signal ratio; the % refers to the signal ratio; also: potency is read from the fitted curve at half-maximal effect; as to activation: % of control where 0% means no effect). The note with it: HepG2 ARE-bla reporter, beta-lactamase FRET ratio, 16 h; series mostly up to 96 µM. A digest of the protocol: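 HepG2 ARE-bla reporter cells, 2,000/well; 5 h settle at 37 C/5% CO2; compound pin transfer (23 nL, DMSO); 16 h at 37 C; LiveBLAzer B/G FRET substrate, 2 h RT; fluorescence intensity read.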

Experiment [14] is described as follows: qHTS assay for small molecule activators of the p53 signaling pathway (AID 651743; active = well fitted activation curve with a large enough effect in the signal ratio, not every such curve was filed as active; the % refers to the signal ratio; also: % of control where 0% means no effect). The note with it: HCT-116 p53RE-bla, beta-lactamase FRET ratio, 16 h; stronger effect = higher value. A digest of the protocol:
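Reporter: beta-lactamase driven by p53 response elements, stably integrated in HCT-116 cells. Cells seeded at 4,000/well, 5 h preincubation, compound (DMSO) 16 h at 37 C; B/G FRET substrate 2 h RT; fluorescence intensity read.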

The nature of experiment [15]: qHTS assay for small molecule activators of the nuclear factor-kappa B (NF-kB) signaling pathway (AID 651749; active = well fitted activation curve with a large enough effect in the signal ratio; the % refers to the signal ratio; also: % of control where 0% means no effect). The conditions noted are these: NF-kB-bla ME-180 cells, beta-lactamase FRET ratio, 16 h; stronger effect = higher value. The method in brief:
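NF-kB-bla ME-180 cells, 2,000/well; 23 nL compound or DMSO pinned; 16 hr, 37C/5% CO2; beta-lactamase FRET read-out.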

Experiment [16] addresses Vitamin D3 receptor (Homo sapiens) (UniProt P11473). The experiment is described as follows: qHTS assay for small molecule antagonists of vitamin D receptor signaling (AID 588541).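 Also: receptor activated by calcitriol during compound treatment; % is scaled to controls: 0 for no effect and ±100 for the full control effect.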 The note with it: HEK293T VDR-UAS-bla, beta-lactamase ratio, antagonist mode; series mostly up to 76.7 µM. The method in brief:
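VDR-UAS-bla HEK293T cells in 2% charcoal-stripped FBS were stimulated with 1-alpha,25-dihydroxyvitamin D3 (3 nM final) plus compound for 16 h at 37 C. The beta-lactamase CCF4 readout was normalized to 50 nM agonist and DMSO, and Hill fits gave IC50.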

The target is the same in experiment [17]. In words: qHTS assay for small molecule agonists of vitamin D receptor signaling (AID 588543).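 Also: 0% = DMSO basal and 100% = reference agonist control.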 The note with it: HEK293T VDR-UAS-bla, beta-lactamase ratio, 16 h; series mostly up to 76.8 µM. A digest of the protocol:
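Reporter cells (HEK293T, VDR-UAS-bla) were seeded in medium with 2% charcoal-stripped serum and incubated 5 h, then compounds in concentration series were added for 16 h at 37 °C. Stimulation was scaled between DMSO basal and 50 nM 1α,25-dihydroxyvitamin D3.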

In experiment [18] the target is Voltage-gated inwardly rectifying potassium channel KCNH2 (Homo sapiens) (UniProt Q12809). In words: qHTS Assay for Small Molecule Inhibitors of the Human hERG Channel Activity (AID 588834; active = well fitted inhibition curve with a large enough effect;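 also: top concentration of the series differs between compounds; % is scaled to controls: 0 for no effect and ±100 for the full control effect; lower thallium flux fluorescence means stronger hERG block; nearly all actives have a fitted effect of over 50% in size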). The note with it: U2OS BacMam hERG, FluxOR thallium flux fluorescence; series mostly up to 92.2 µM. The method in brief:
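Step 1: BacMam hERG transduction of U2OS, 4 hrs RT. Step 2: overnight 37 °C, plate 2000 cells/well, 4 hr. Step 3: FluxOR load, compound 10 min, stimulate, read fluorescence.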

Sequence of Voltage-gated inwardly rectifying potassium channel KCNH2 (Homo sapiens) (Q12809 whole entry, looked up): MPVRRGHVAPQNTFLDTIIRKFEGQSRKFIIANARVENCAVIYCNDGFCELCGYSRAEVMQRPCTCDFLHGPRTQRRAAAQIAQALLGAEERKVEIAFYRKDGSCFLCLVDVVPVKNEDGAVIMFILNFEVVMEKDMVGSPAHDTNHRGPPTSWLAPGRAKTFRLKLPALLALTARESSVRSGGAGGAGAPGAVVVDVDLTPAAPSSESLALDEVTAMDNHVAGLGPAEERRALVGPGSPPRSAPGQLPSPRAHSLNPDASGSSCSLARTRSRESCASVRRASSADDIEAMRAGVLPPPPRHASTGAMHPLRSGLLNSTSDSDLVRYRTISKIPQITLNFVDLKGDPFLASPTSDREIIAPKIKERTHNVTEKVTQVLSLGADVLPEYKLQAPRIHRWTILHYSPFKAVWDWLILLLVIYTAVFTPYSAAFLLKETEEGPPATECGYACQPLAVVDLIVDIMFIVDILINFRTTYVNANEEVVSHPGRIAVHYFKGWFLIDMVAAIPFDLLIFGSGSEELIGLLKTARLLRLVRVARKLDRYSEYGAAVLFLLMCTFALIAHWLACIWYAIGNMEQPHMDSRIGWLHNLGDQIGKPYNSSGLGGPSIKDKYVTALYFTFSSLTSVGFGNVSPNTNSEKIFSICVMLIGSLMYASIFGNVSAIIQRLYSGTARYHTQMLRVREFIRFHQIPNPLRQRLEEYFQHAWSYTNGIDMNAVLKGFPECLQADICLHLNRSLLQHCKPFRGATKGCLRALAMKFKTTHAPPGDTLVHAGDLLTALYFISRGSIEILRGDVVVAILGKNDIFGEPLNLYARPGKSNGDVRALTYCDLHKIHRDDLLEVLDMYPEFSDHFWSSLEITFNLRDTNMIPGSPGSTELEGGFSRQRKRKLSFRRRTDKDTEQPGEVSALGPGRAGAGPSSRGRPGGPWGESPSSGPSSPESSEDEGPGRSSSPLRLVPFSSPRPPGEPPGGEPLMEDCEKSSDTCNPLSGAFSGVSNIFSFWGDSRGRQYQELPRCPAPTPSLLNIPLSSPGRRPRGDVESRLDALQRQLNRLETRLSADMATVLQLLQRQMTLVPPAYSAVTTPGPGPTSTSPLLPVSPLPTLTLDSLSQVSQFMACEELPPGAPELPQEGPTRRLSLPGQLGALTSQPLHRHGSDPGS
Sequence of Peroxisome proliferator-activated receptor delta (Homo sapiens) (Q03181 whole entry, looked up): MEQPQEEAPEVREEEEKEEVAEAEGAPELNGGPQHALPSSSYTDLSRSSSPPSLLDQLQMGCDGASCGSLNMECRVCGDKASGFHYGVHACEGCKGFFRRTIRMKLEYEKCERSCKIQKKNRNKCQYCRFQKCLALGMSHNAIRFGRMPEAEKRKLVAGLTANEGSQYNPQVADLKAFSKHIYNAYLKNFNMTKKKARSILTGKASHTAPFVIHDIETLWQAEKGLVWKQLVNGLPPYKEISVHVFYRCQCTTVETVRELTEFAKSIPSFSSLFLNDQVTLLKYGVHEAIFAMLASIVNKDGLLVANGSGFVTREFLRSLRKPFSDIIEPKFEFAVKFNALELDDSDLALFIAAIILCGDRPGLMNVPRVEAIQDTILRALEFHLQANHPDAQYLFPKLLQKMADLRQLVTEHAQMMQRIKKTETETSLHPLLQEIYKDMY
Sequence of Thyroid hormone receptor beta (Homo sapiens) (P10828 whole entry, looked up): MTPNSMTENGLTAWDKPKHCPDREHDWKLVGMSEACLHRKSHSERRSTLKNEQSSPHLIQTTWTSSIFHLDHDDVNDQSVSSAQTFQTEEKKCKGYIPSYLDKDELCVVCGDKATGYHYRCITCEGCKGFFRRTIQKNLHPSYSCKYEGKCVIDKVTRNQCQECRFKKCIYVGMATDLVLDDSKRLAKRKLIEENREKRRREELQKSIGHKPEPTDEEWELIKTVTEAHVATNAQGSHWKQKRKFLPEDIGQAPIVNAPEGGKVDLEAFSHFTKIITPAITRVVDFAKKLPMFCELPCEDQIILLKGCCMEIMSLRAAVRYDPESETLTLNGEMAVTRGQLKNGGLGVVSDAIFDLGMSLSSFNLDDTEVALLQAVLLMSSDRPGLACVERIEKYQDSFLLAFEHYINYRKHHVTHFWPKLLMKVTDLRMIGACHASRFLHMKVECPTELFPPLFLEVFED
Sequence of Retinoic acid receptor RXR-alpha (Homo sapiens) (P19793 whole entry, looked up): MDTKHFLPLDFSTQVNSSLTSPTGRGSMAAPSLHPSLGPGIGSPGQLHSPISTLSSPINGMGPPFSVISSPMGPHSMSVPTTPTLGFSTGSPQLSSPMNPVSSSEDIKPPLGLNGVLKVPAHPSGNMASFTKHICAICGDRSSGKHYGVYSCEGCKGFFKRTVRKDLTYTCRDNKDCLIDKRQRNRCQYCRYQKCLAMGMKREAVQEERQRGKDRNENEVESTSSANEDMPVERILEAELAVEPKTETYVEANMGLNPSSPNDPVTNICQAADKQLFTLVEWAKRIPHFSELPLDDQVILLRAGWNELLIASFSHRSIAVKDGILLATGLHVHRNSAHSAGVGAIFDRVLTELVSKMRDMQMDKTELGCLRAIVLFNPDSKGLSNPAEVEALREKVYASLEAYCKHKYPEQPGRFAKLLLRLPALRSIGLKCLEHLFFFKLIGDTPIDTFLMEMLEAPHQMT
Sequence of Vitamin D3 receptor (Homo sapiens) (P11473 whole entry, looked up): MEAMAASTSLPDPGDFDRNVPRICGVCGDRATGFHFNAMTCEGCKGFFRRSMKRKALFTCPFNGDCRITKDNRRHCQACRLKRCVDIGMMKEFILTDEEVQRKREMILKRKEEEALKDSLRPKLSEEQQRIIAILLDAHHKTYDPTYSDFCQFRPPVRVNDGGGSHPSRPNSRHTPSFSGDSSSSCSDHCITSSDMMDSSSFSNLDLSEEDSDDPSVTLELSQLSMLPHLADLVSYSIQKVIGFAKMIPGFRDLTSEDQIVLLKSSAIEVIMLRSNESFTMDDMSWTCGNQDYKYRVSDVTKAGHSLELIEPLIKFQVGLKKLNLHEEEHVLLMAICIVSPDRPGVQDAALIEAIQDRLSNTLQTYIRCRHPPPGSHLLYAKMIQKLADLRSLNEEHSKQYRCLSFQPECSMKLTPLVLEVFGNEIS
Sequence of Peroxisome proliferator-activated receptor gamma (Homo sapiens) (P37231 whole entry, looked up): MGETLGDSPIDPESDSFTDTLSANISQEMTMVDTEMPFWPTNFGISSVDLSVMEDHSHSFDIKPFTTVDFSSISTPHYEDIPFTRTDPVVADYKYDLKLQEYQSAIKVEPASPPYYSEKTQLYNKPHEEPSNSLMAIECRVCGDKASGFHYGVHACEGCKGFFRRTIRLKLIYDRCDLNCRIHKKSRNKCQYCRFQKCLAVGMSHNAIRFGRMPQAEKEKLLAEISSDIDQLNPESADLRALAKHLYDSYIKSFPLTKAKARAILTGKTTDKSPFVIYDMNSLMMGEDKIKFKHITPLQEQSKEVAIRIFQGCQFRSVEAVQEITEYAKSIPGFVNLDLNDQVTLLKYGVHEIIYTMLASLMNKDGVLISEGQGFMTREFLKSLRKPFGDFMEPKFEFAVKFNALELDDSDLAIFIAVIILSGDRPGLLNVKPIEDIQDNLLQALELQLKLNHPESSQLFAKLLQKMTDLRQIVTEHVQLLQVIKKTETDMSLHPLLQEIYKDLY
Sequence of Glucocorticoid receptor (Homo sapiens) (P04150 whole entry, looked up): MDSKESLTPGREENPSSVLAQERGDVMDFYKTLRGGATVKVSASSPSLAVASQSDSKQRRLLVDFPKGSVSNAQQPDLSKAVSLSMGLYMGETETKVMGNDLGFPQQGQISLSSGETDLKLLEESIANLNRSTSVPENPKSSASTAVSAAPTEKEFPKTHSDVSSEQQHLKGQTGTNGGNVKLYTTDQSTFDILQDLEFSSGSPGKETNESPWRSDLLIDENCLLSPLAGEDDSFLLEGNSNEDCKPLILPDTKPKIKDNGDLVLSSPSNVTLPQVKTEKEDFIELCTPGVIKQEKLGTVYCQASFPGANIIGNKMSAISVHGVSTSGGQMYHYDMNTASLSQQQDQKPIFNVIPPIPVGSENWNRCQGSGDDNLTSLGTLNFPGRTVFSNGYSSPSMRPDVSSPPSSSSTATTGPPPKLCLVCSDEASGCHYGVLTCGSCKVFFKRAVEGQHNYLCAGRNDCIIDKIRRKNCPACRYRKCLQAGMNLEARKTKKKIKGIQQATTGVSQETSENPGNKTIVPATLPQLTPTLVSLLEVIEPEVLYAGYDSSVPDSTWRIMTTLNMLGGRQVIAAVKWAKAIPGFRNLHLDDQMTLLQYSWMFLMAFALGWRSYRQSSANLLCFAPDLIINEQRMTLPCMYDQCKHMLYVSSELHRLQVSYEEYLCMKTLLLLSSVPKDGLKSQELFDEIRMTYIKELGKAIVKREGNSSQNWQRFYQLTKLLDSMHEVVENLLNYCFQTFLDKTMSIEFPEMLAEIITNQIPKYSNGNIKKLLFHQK

With `O=C(O)c1cccc([N+](=O)[O-])c1`, the activation in experiment [1] is 3.85% (inactive); in experiment [14], -1.71% (inactive) and -6.43% (inactive); in experiment [15], -1.01% (inactive) and -3.15% (inactive). Moreover, the result in experiment [2], in experiment [5], in experiment [6], in experiment [8] and in experiment [9] was inactive. In addition, the max response in experiment [3] was 27.4% and 43.1%; in experiment [7] it was -11.3% and -11.9%; in [10], -5.28% and -12.1%; in experiment [11], -4.13% (inactive) and 8.19% (inactive). In addition, the Potency result in experiment [4] and in experiment [13] was “inactive” in each case. For the same compound, the activity change % (negative = inhibition) in experiment [12] was 3.98% (inactive) and -3.17% (inactive).

Regarding `CC(C)=CCC/C(C)=C/C=O`, the activation in experiment [1] is -2.98% (inactive) and -2.55% (inactive); in experiment [14] it was -0.8% (inactive) and -0.838% (inactive). The result in [2], in experiment [5], in experiment [16], in [17], in experiment [8] and in [9] was inactive. The max response was -1.69% and 16.6% in experiment [3]; 15.9% and -0.251% in experiment [7]; 6.99% and -4.75% in experiment [10]; 4.52% (inactive) and -4.94% (inactive) in [11]. For the same compound, the Potency entry in [4], in experiment [18] and in experiment [13] was “inactive” throughout. The activity change % (negative = inhibition) in experiment [12] is -16.2% (inactive).

For `O=C(O)c1cccc(Cl)c1Cl`, the activation in experiment [1] is 6.71% (inactive); in experiment [14], -0.257% (inactive); in experiment [15], 0.0203% (inactive). Besides, the outcome in experiment [2], in experiment [5], in experiment [6], in experiment [16], in experiment [17] and in [8] was inactive. Moreover, the max response in experiment [3] was 5.12%; in [7], -8.8%; in experiment [10], -3.86%; in experiment [11], -4.53% (inactive). The Potency entry in [4], in [18] and in [13] was “inactive” throughout.

`O=C(O)c1ccc(C(=O)O)cc1`: the activation in [1] is 6.51% (inactive) and -2.73% (inactive); in [14], -0.449% (inactive) and 6.06% (inactive); in experiment [15] it was 0.423% (inactive) and -1.36% (inactive). The outcome in [2], in experiment [5], in [6], in experiment [16], in experiment [17] and in [8] was inactive. Further, the result in experiment [9] was inactive. Also, the max response in [3] was 14.5% and 21.9%; in experiment [7], -16.5% and -21.7%; in experiment [10], -3.66% and -13.6%; in [11] it was 1.97% (inactive) and -1.47% (inactive). For the same compound, the Potency entry in [4], in experiment [18] and in experiment [13] was “inactive” throughout. In addition, the activity change % (negative = inhibition) in [12] is -2.68% (inactive) and 4.87% (inactive).

On to `Cc1cccc2sc(N)nc12`, for which the activation was -9.53% (inactive) in [1], 2.1% (inactive) in [14] and 0.512% (inactive) in [15]. In addition, the result in experiment [2], in experiment [5], in [6], in [16], in experiment [17] and in experiment [8] was inactive. In addition, in experiment [9], the outcome was inactive. Moreover, the max response was 24.8% in [3], -1.76% in experiment [7], -5.71% in [10] and 1.45% (inactive) in experiment [11]. For the same compound, the Potency entry in experiment [4] and in [18] was “inactive” each time. Moreover, the Potency in [13] is 15 µM (active).

As for `CCCCC(=O)N(C)C`, the activation was -1.2% (inactive) in experiment [1], -1.85% (inactive) in [14] and -0.0165% (inactive) in [15]. Moreover, the outcome in [2], in [5], in [16], in [17], in [8] and in [9] was inactive. Further, the max response was -15% in [3], -11.8% in experiment [7], -2.95% in experiment [10] and 11.5% (inactive) in [11]. Moreover, the Potency entry in [4] and in experiment [18] was “inactive” each time. Also, the activity change % (negative = inhibition) in [12] was 6.71% (inactive).

In the case of `Nc1cccc(S(=O)(=O)O)c1`, the activation is -6.32% (inactive) in [1], -1.01% (inactive) in experiment [14] and -0.968% (inactive) in experiment [15]. Also, the result in experiment [2], in experiment [5], in experiment [16], in [17], in experiment [8] and in experiment [9] was inactive. Besides, the max response in experiment [3] is -7.97%; in [7], 8.69%; in experiment [10] it was -5.6%; in experiment [11], 16.1% (inactive). Further, the Potency result in experiment [4], in experiment [18] and in experiment [13] was “inactive” in each case. Besides, the activity change % (negative = inhibition) in [12] was -28.7% (inactive).
